Screening results (PubChem BioAssay)
HPGD block – qHTS Assay for Inhibitors of HPGD (15-Hydroxyprostaglandin Dehydrogenase); purified HPGD, NADH fluorescence kinetic, PGE2 substrate; Potency, µM, without a hit: at the top dose activity change, negative = inhibition, most hits filed as inhibitors; hit rate 4.3% among 150,000; AID 894, 2007; active = well fitted inhibition curve with a large enough effect, not every such curve was filed as active; inconclusive = small, poorly fitted or top-dose-only effect, or another doubt; inactive = no such curve, though single readings can be large or run the other way; also: potency is read from the fitted curve at half-maximal effect; % is scaled to controls: 0 for no effect and ±100 for the full control effect
Target sequence (P15428 whole entry, looked up): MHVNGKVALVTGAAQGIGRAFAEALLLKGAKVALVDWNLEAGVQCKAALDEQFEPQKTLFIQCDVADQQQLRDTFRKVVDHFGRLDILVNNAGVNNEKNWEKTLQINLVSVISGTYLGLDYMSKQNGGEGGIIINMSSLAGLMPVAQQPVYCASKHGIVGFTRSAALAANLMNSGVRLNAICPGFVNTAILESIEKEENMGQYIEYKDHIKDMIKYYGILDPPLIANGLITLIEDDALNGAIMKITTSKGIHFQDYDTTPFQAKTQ
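NADH formation kinetics: reaction with 30 uM PGE2 and 1 mM NAD+ (final), 20 nM enzyme, Tris-HCl pH 8 with Tween 20, after 15 min compound preincubation at room temperature. Fluorescence change, last versus first of five reads.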
ALDH1A1 block – qHTS Assay for Inhibitors of Aldehyde Dehydrogenase 1 (ALDH1A1) | Aldehyde dehydrogenase 1A1 (Homo sapiens), P00352 | Purified ALDH1A1, NADH fluorescence, propionaldehyde substrate | Potency, µM (doses to about 75.3 µM), without a hit: top-dose activity, negative = inhibition, usual class: inhibitors | hit rate 7.3% among 220,000; active = well fitted inhibition curve with a large enough effect, not every such curve was filed as active; inconclusive = small, poorly fitted or top-dose-only effect, or another doubt; inactive = no such curve, though single readings can be large or run the other way;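 also: potency is read from the fitted curve at half-maximal effect; plate controls were no enzyme wells and a reference inhibitor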
Target sequence (P00352 whole entry, looked up): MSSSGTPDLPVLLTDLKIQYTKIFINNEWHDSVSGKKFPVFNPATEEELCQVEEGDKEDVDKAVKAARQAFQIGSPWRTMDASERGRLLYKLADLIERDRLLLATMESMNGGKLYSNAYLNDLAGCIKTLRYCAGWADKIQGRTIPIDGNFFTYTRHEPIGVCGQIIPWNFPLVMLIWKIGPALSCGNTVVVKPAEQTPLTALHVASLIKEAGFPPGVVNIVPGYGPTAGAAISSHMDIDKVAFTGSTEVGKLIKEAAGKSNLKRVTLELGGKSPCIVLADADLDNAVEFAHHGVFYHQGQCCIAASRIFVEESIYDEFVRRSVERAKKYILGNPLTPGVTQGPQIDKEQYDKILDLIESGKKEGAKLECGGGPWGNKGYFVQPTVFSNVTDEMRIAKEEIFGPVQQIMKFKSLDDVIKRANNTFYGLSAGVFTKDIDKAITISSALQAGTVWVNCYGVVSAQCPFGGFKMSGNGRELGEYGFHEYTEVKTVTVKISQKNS
PNC assembly inh – High Content Assay for Compounds that inhibit the Assembly of the Perinucleolar Compartment | PC3M PTB-GFP, PNC prevalence imaging, 16 h; stronger effect = lower value | activity change (PNC), negative = inhibition, % at 10 µM | hit rate 3.1% among 140,000 | AID 2417, 2010;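 active = readout at or below -70, meaning at least 70% loss of cells showing the perinucleolar compartment, a nuclear body marking cancer cells; inconclusive = readout between -30 and a set limit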;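 also: plate controls were DMSO wells for no effect and camptothecin positive control wells for full effect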
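PC3M cells stably expressing PTB-GFP, 750–1000 cells/well, treated 16 h at 37 °C with compound (23 nl of library stock), in duplicate. After paraformaldehyde fixation and Hoechst stain, imaged at 20x; PNC prevalence scored by image analysis.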
HTT ATP protect – qHTS Multiplex Assay to Identify Dual Action Probes in a Cell Model of Huntington: Cytoprotection (ATP); PC12 HTT-Q103 induced, cytoprotection, ATP luminescence, 40 h; Potency, µM (doses to about 56.4 µM), without a hit: cytoprotection (ATP increase), hits mostly activators; hit rate 0.14% among 230,000; also: potency is read from the fitted curve at half-maximal effect; % of control where 0% means no effect; nearly all actives have a fitted effect of over 45% in size
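Compounds were screened for protection of PC12 cells against cell death after tebufenozide induction (100 nM final) of mutant Huntingtin exon 1 (Q103) fused to GFP.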
HttQ103 aggreg – qHTS Multiplex Assay to Identify Dual Action Probes in a Cell Model of Huntington: Aggregate Formation (GFP); PC12 HttQ103-GFP aggregates, Acumen cytometry, 40 h; Potency, µM (doses to about 46.1 µM), without a hit: top-dose activity change, negative = inhibition, hits mostly inhibitors; hit rate 1.1% among 220,000; also: potency is read from the fitted curve at half-maximal effect; % is scaled to controls: 0 for no effect and ±100 for the full control effect; nearly all actives have a fitted effect of over 60% in size
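PC12/HTTQ103-GFP, ecdysone-inducible; teb 100 nM; cpd qHTS titration; GFP aggregates read on laser cytometer, Ex 488/Em 500-530 nm.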
GoLoco inh red – qHTS Assay for Inhibitors of RGS12 GoLoco Motif Activity (Red Fluorophore); hit rate 0.44% among 230,000; Guanine nucleotide-binding protein G(i) subunit alpha-1 (Homo sapiens), P63096; Gai1:RGS12 GoLoco peptide FP, rhodamine, 10 min; Potency, µM (series often up to 61.6 µM), without a hit: at the highest dose activity, negative = inhibition, usual class: inhibitors; active = well fitted inhibition curve with a large enough effect, not every such curve was filed as active; inactive = no such curve, though single readings can be large or run the other way; also: potency is read from the fitted curve at half-maximal effect; % is scaled to controls: 0 for no effect and ±100 for the full control effect; nearly all actives have a fitted effect of over 30% in size
Starred values were filed as active, the others as inactive; [ ] = another dose, or the depositor's remark. This is a sample that favours compounds with a hit; in the whole collection about 11% have one here. Unless noted, calls follow the shape of the dose curve; as a rule, active = well fitted curve in the direction sought with a large enough effect; inconclusive = small, poorly fitted or top-dose-only effect, or another doubt; inactive = no such curve, though single readings can be large; an effect the other way counts as inactive or inconclusive.

Screening CCN(CC)c1ccc(C2=NNC(=O)CC2C)cc1[N+](=O)[O-] (stereo not given) returned HPGD block -13.6%, ALDH1A1 block 12.6µM*, PNC assembly inh 37.8, HTT ATP protect -5.2%[10 µM], HttQ103 aggreg 4.1% and GoLoco inh red -8.3%.
COc1ccc(CNc2cc(-c3ccccc3OC)ncn2)c(OC)c1 was read as ALDH1A1 block 0.7%, HTT ATP protect -10.4% and GoLoco inh red 8.5%.
`CCOc1cc(C(=O)Nn2cnnc2)cc(OCC)c1OCC` gave ALDH1A1 block 6.6%, HTT ATP protect 27.0%[10 µM], HttQ103 aggreg 14.3% and GoLoco inh red -1.2%.
Screening CCOC(=O)c1ccc(N2C(=O)CC(NC3CCN(C(=O)c4cccc(Cl)c4)CC3)C2=O)cc1 (stereo not given) returned HPGD block -8.0%, ALDH1A1 block 12.6µM*, PNC assembly inh 6.2, HTT ATP protect inconclusive, HttQ103 aggreg 11.2% and GoLoco inh red -22.1%.
For CCOc1c(Br)cc(C(N)=O)cc1OCc1ccccc1 the results were HPGD block -23.7%, ALDH1A1 block -4.5%, PNC assembly inh -5.1, HttQ103 aggreg 11.5% and GoLoco inh red 1.2%.
Screening COc1ccc(N2C(=O)CC(N3CCN(c4nc5ccccc5s4)CC3)C2=O)cc1 (stereo not given) returned HPGD block -8.2%, ALDH1A1 block 25.1µM*, PNC assembly inh 8.6, HTT ATP protect -4.9%, HttQ103 aggreg 0.8% and GoLoco inh red 4.3%.
Screening O=C(CCNc1ccc(F)c(Cl)c1)c1ccco1 returned HPGD block -6.9%, ALDH1A1 block 3.55µM*, PNC assembly inh -9.6, HTT ATP protect 18.2%[10 µM], HttQ103 aggreg 13.3% and GoLoco inh red 3.6%.
Screening CC(=O)C1=C(C)NC(SCC(=O)c2ccc(Cl)c(Cl)c2)=C(C#N)C1c1ccco1 (stereo not given) returned HPGD block 22.4µM*, ALDH1A1 block 2.82µM*, PNC assembly inh 15.5, HTT ATP protect 5.3%, HttQ103 aggreg 12.6% and GoLoco inh red 96.8%.
Screening CCOC(=O)c1sc(N)c(C(N)=O)c1C returned ALDH1A1 block inconclusive, HTT ATP protect -16.8%, HttQ103 aggreg -13.5% and GoLoco inh red -52.3%.
For c1ccc(CCNc2nc(-c3cccnc3)cs2)cc1 the results were HPGD block -15.3%, ALDH1A1 block inconclusive, PNC assembly inh inconclusive, HTT ATP protect -2.2%[10 µM], HttQ103 aggreg -20.4% and GoLoco inh red 0.2%.
O[C@@H](c1cc(C(F)(F)F)nc2c(Cl)cc(Cl)cc12)C1CCCCN1 (stereo not given in full) was read as HPGD block -7.9%, ALDH1A1 block 2.0%[13.5 µM] and GoLoco inh red -0.7%[14.2 µM].
C=C(C)Cn1cnc2c(oc3nc4c(cc32)CCCC4)c1=O was read as ALDH1A1 block 1µM*, HTT ATP protect 6.9%[10 µM], HttQ103 aggreg 7.2%[9.22 µM] and GoLoco inh red 8.9%.
`COc1ccccc1-n1c(SCC(=O)N2CCCC2)nc2cccnc21` gave HPGD block inconclusive, ALDH1A1 block inconclusive, PNC assembly inh -110.1*, HTT ATP protect -13.6%, HttQ103 aggreg 28.3% and GoLoco inh red -14.8%.
For COc1cc(-c2nc(S(=O)(=O)c3ccccc3)c(N3CCOCC3)o2)cc(OC)c1OC the results were HPGD block -2.5%, ALDH1A1 block 10µM*, PNC assembly inh 13.6, HTT ATP protect -37.6%, HttQ103 aggreg -23.6% and GoLoco inh red -8.7%.
For CCOC(Cn1c(SCc2cc(C(C)=O)ccc2OC)nc2ccccc2c1=O)OCC the results were ALDH1A1 block inconclusive, PNC assembly inh -8.6, HTT ATP protect 9.4%[10 µM] and HttQ103 aggreg 11.4%.
Cc1cc(/C=N/N2CCN(C)CC2)c(C)n1-c1ccccc1F was read as ALDH1A1 block 11.2µM*, HTT ATP protect -31.0%, HttQ103 aggreg 13.5% and GoLoco inh red 4.6%.
Screening CC(C)C[C@@H](CC(=O)N[C@@H](CCC(=O)O)CC(=O)O)NC(=O)[C@@H]1CCCC[C@H]1NC(=O)C[C@H](CCCN)NC(=O)C[C@H](Cc1c[nH]c2ccccc12)NC(=O)[C@@H]1CNCC[C@H]1N returned HPGD block -7.9%, ALDH1A1 block inconclusive, HTT ATP protect 6.2%[1.9 µM] and GoLoco inh red 0.2%.
`C=CCc1ccccc1OC[C@H](O)CNC(C)C` gave HPGD block -5.7%, ALDH1A1 block 11.5%[20.9 µM], HTT ATP protect 1.0%[40.3 µM] and GoLoco inh red -5.4%[21.6 µM].
`C=CCn1c(SCC(=O)NC2CCCCC2)nnc1-c1sc(N)nc1C` gave HPGD block -16.5%, ALDH1A1 block -11.3%, PNC assembly inh inconclusive, HTT ATP protect 17.4%[10 µM], HttQ103 aggreg 5.4% and GoLoco inh red 8.2%.
For O=c1c2ccccc2nc(COc2ccccc2)n1/N=C/c1cn[nH]c1-c1ccccc1 the results were HPGD block -5.2%, ALDH1A1 block 5.4%, PNC assembly inh 13.9, HTT ATP protect -3.2%[10 µM], HttQ103 aggreg -8.7% and GoLoco inh red 6.2%.
For COc1cccc(/C=N/NC(=O)CN2CC(c3ccccc3)CC2=O)c1O (stereo not given) the results were HPGD block -14.1%, ALDH1A1 block -2.2%, PNC assembly inh 25.5, HttQ103 aggreg 3.55µM* and GoLoco inh red 1.5%.
CCN(CC)c1ccc(O)c(C=Nc2ccc(C)c(C)c2)c1 was read as ALDH1A1 block inconclusive, HTT ATP protect 9.0%, HttQ103 aggreg 4.4% and GoLoco inh red -0.9%.
For O=C(O)Cn1cc(C(=S)N2CCOCC2)c2ccccc21 the results were HPGD block 17.8µM*, ALDH1A1 block 18.9µM*, PNC assembly inh inconclusive, HTT ATP protect -11.3%, HttQ103 aggreg 10.6% and GoLoco inh red 1.0%.
Screening O=C(O)C(Oc1ccc2ccc(=O)oc2c1)c1ccccc1 (stereo not given) returned HPGD block -13.8%, ALDH1A1 block inconclusive, HTT ATP protect inconclusive and GoLoco inh red 6.6%.
For CCNC(=O)c1ccc(C2SCC(=O)N2CCc2ccccc2)cc1 (stereo not given) the results were HPGD block 22.4µM*, ALDH1A1 block -4.3%, PNC assembly inh 15.7, HttQ103 aggreg 3.8% and GoLoco inh red -10.5%.
O=C1/C(=N\S(=O)(=O)c2cccs2)C([n+]2ccccc2)=C([O-])c2ccccc21 was read as HTT ATP protect 2.2%[10 µM], HttQ103 aggreg -38.6%[9.22 µM] and GoLoco inh red 8.3%.
`O=c1[nH]c(=S)[nH]c2c1CN(CCCN1CCOCC1)CN2` gave HPGD block -3.6%, ALDH1A1 block 8.9%[13.5 µM], HTT ATP protect -0.9%[10 µM] and GoLoco inh red -9.9%[14.2 µM].
